TSHR ag – qHTS Assay for Agonists of the Thyroid Stimulating Hormone Receptor; Thyrotropin receptor (Homo sapiens), P16473; HEK293-CNG-TSHR cells (CNG channel as cAMP sensor), membrane potential dye, cAMP; Potency, µM (top dose mostly 57.1 µM), actives largely listed as activators; 73,000 tested, 0.48% active; active = well fitted activation curve with a large enough effect in the main read-out, with a control signal flat, not every such curve was filed as active; inconclusive = small, poorly fitted or top-dose-only effect, or a change in a side signal; inactive = no such curve, though single readings can be large or run the other way; reference of the percent scale not stated here;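 also: the control signal comes from parental cells without the receptor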
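HEK 293 cells stably expressing TSHR and a modified CNG channel, with CNG-only parental cells as counterscreen, were preloaded 60 min at room temperature with membrane potential dye containing 100 uM RO 20-1724. Compound exposure was 30 min, and depolarization was read as fluorescence at 590 nm.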
HEK293 cAMP cs – qHTS Assay for Agonists of the Thyroid Stimulating Hormone Receptor: Activators of Intracellular cAMP Concentrations in Parental HEK 293 | parental HEK293 CNG cAMP sensor, membrane potential fluorescence | Potency, µM (series often up to 57.1 µM), most hits filed as activators | 73,000 tested, 2.5% active | AID 938, 2007; also: nearly all actives have a fitted effect of over 55% in size
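Counterscreen for endogenous-receptor signalling: CNG-channel HEK 293 cells report cAMP rise by membrane depolarization. After 60 min dye equilibration with 100 uM RO 20-1724, compounds incubated 30 min before bottom-read fluorescence at 590 nm.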
Bst PK mod – Pyruvate Kinase. purified pyruvate kinase, luminescence ATP production; ribose 5-phosphate activator present at AC10. Potency, µM. 51,000 tested, 1.2% active. AID 361, 2006; in the data active = potency below about 11 µM; inconclusive = mostly about 12 µM to 25 µM;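 the screen sought inhibitors and activators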
Tau fil binding – qHTS Assay for Tau Filament Binding. Microtubule-associated protein tau (Homo sapiens), P10636. recombinant tau filaments, thioflavin S fluorescence, 15 h; filaments grown with octadecylsulfate alongside compound. Potency, µM (series often up to 57.1 µM). 71,000 tested, 2% active;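 also: actives lower thioflavin S fluorescence by blocking filaments or displacing dye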
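Quantitative HTS: thioflavine S signal from ODS-induced tau filaments, excited at 450 nm, emission 510 nm. Conditions: 1 uM tau, 30 uM ODS, 15 h at 37 C, pH 7.4.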
Luciferase inh – qHTS Assay for Inhibitors of Firefly Luciferase; purified firefly luciferase, luminescence, 8 min; Potency, µM (highest dose often 57.1 µM), most hits filed as inhibitors; 72,000 tested, 2.2% active; AID 411, 2009; also: nearly all actives have a fitted effect of over 40% in size
Target sequence (P08659 whole entry, looked up): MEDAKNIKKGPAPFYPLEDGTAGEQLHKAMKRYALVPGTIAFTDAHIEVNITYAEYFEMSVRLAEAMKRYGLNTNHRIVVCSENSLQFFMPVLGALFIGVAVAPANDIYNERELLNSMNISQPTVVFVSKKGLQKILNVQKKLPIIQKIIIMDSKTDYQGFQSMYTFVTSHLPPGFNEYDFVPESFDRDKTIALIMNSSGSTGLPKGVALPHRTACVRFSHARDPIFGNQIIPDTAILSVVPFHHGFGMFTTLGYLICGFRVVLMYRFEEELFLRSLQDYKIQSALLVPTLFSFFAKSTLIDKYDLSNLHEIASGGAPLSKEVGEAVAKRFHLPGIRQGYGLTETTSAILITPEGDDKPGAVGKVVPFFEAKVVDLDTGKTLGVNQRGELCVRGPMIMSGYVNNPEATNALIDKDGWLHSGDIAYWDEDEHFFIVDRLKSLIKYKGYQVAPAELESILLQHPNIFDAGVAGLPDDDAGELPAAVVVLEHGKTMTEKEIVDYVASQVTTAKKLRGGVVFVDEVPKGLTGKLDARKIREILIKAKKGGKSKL
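Luminescence read-out after 8 min at room temperature; enzyme reaction used luciferin plus 10 uM ATP (linear range) in imidazole buffer pH 7.2 with KCl, MgCl2, Tween 20 and BSA. Each sample was run as a titration.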
ERK AVP inh – qHTS Assay for Inhibitors of the ERK Signaling Pathway using a Homogeneous Screening Assay. HEK293-V1b, vasopressin-stimulated pERK AlphaScreen. Potency, µM (series often up to 57.5 µM), most hits filed as inhibitors. 72,000 tested, 0.99% active; also: nearly all actives have a fitted effect of over 55% in size
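Phosphorylated ERK1/2 detected via AlphaScreen bead proximity in lysates of V1b-expressing HEK293 cells given 25 nM vasopressin for 5 min after 30 min compound exposure (37 °C). AC50 from Hill equation; basal DMSO 0%, vasopressin 100%.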
Numbers stand for hits; n = inactive; u = inconclusive; x = no result shown; ! = repeats disagree; [ ] = dose if it differs, or a comment. An excerpt weighted towards active compounds, which were near 7.2% of everything screened. Unless noted, calls follow the shape of the dose curve; as a rule, active = well fitted curve in the direction sought with a large enough effect; inconclusive = small, poorly fitted or top-dose-only effect, or another doubt; inactive = no such curve, though single readings can be large; an effect the other way counts as inactive or inconclusive.

SMILES	TSHR ag	HEK293 cAMP cs	Bst PK mod	Tau fil binding	Luciferase inh	ERK AVP inh
COCCCn1cnc2oc3nc4ccccc4nc3c2c1=O	n	n	x	n	25µM	n
CCOc1ccc(C2c3c(oc4ccccc4c3=O)C(=O)N2CCCN2CCOCC2)cc1 (stereo not given)	n	n	n	n	n	n
Cc1cc(N)c2ccccc2[n+]1CCCCCCCCCC[n+]1c(C)cc(N)c2ccccc21	n	n	x	n	n	n
CC1CCN(CC(=O)Nc2sc3c(c2C#N)CCC3)CC1	u	7.9µM	n	n	n	n
O=C(Nc1ccccc1N1CCN(C(=O)c2ccc(Cl)cc2)CC1)c1cc2ccccc2o1	u	u	n	n	n	n
COC(=O)c1ccc(C2c3c(oc4ccccc4c3=O)C(=O)N2CCCN2CCOCC2)cc1 (stereo not given)	n	n	x	u	n	x
Cc1cnc(CNc2nc(-c3c(C)noc3C)nc3ccccc23)cn1	n	n	x	n	n[2.29 µM]	n
COCC(=O)N1CCC2(CC1)CN(Cc1ccc(C#N)cc1)C2	n	n	x	n	n[11.4 µM]	n
COc1cc(CNc2ccc3[nH]c(=O)[nH]c3c2)ccc1OCC(=O)NC(C)(C)C	n	n	x	13µM	n	u
COc1cccc(Cn2c(=O)c(-c3ccc(F)cc3)nc3cnc(N(C)C)nc32)c1	n	n	x	n	n[11.4 µM]	n
CCN1C(=O)[C@H]2[C@H]3[C@H](O)[C@H](O)C/C(=N/OCc4ccccc4)[C@@H]3CC[C@@H]2C1=O	n[11.4 µM]	n[11.4 µM]	x	x	n[11.4 µM]	n[11.5 µM]
C=CCNc1oc(-c2ccc(OCC)cc2)nc1C#N	n	n	5.3	n	n	u
CCOc1ccc(N2Cc3ncccc3C2=O)cc1	n	n	11	n	n	n
Cc1nc2cnc(Nc3ccccc3)nc2n(C2CC2)c1=O	n	n	x	n	n[11.4 µM]	n
CCCC(=O)c1cc2cc(Cl)ccc2oc1=O	u	u	n	n	n	n
CCc1cccc(CC)c1N(COC)C(=O)Cn1nnc2ccccc21	x	x	6.7	x	n	x
CCc1ccc(C2CC(c3ccccc3)n3ncnc3N2)cc1 (stereo not given)	n	n	x	n	n	32µM
O=C(O)CCC/C=C\C[C@@H]1CO[C@H](C(F)(F)F)O[C@@H]1c1ccccc1O	n	n	x	n	n	n
COc1ccc(NC(=O)N2CCCC3(CCN(C(=O)c4ccc(OC)cc4)CC3)C2)cc1	n	n	x	n	n[11.4 µM]	n
O=C(Nc1cccc(Cl)c1N1CCCC1)c1ccc(Br)o1	u	25.1µM	n	n	n	n
Cc1cc(NC(=O)c2ccccc2NS(=O)(=O)c2c(C)c(C)cc(C)c2C)no1	u	32µM	n	n	n	n
FC(F)(F)c1ccccc1-c1nc(NC2CCNCC2)c2ccccc2n1	n	n	x	n	n[2.29 µM]	n
C[C@@H]1c2ccccc2CN1CC1=NCCN1	n	n	x	u	n	n
O=C(CCN1C(=O)COc2ccccc21)NCc1cccnc1	n	n	n	n	n	n
c1ccc(-c2oc3ncnc(NCCCn4ccnc4)c3c2-c2ccccc2)cc1	u	u	n	n	n	25µM
SMILES	TSHR ag	HEK293 cAMP cs	Bst PK mod	Tau fil binding	Luciferase inh	ERK AVP inh
CC1=C(C(=O)Nc2ccccc2)C(c2ccc(C)o2)n2c(s/c(=C\c3ccco3)c2=O)=N1 (stereo not given)	n[11.4 µM]	n	n	2.51µM	n	n
CCn1c(COc2ccccc2C)nnc1SCC(=O)O	n	n	n	n	n	n
Cc1nc(NC2CCCCC2)c2nc(-c3ccccc3)n(CCN3CCCCC3)c2n1	u	u	x	n	x	u
CCc1ccc(OCc2nc(-c3ccccn3)no2)c(Br)c1	n	n	u	n	12.6µM	n
O=C(O)CCCCn1cnc2c(=S)nc[nH]c21	n[11.4 µM]	n[11.4 µM]	x	n[11.4 µM]	n[11.4 µM]	n[11.5 µM]
COc1ccc(C2(C)NC(=O)N(Cc3cc(Cl)cc4c3OCOC4)C2=O)cc1OC (stereo not given)	u	16µM	n	n	n	n
CN1CCN(c2ncc3nc(-c4ccc(Cl)cc4)c(=O)n(C)c3n2)CC1	n	n	x	3.2µM	n[11.4 µM]	n
CN(C)c1ccc2nc3c(C(=O)O)cc(=O)c(O)c-3oc2c1	n[11.4 µM]	n[11.4 µM]	x	n[11.4 µM]	n[11.4 µM]	n[11.5 µM]
CN(Cc1ccco1)c1nc(-c2ccoc2)nc2ccccc12	u	16µM	x	n	n[2.29 µM]	n
COc1cccc(-c2nc(CS(=O)(=O)CC(=O)Nc3cccc(C)c3C)c(C)o2)c1	u	25µM	x	n	n	n
COCCNc1ncnc2ccc(-c3ccccc3OC)cc12	u	u	x	n	n[2.29 µM]	n
COc1ccccc1Nc1nc(-c2cccs2)cs1	n	n	x	13µM	13µM	u
CCCNC(=O)c1c(N)n(-c2cccc(OC)c2)c2nc3ccccc3nc12	n	n	n	n	n	n
CCC(c1nnnn1Cc1ccco1)N(Cc1cc2cc(C)cc(C)c2[nH]c1=O)CC1CCCO1 (stereo not given)	u	20µM	x	n	n	n
Cn1cccc1C(=O)OCc1csc(-c2ccccc2)n1	n	n	9.3	n	7.9µM	n
O=C(O)[C@@H]1[C@@H](C(=O)Nc2ncccn2)[C@@H]2C=C[C@@H]1O2	n[11.4 µM]	n[11.4 µM]	x	n[11.4 µM]	n[11.4 µM]	n[11.5 µM]
C[C@@H]1C=CCC(=O)OC[C@H](C)C(=O)OC[C@H]2O[C@H]1C=C[C@H]2O	n[11.4 µM]	n[11.4 µM]	x	x	n[11.4 µM]	n[11.5 µM]
CC(=O)N1CCN(c2ccc(NCc3ccc(F)cc3)cc2)CC1	n	n	x	u	n	n
CCCN(Cc1cc2cc(C)ccc2[nH]c1=O)S(C)(=O)=O	5.01µM	n	n	n	n	n
CN[C@H](CC(=O)O)C(=O)O	0.79µM!	n	x	n	n	n
CCCc1cc2c(c(=O)o1)C(O)C1OC1C2=O (stereo not given)	n[11.4 µM]	n[11.4 µM]	x	x	x	n[11.5 µM]
O=C(O)[C@H]1[C@H]2C[C@H]3c4[nH]c5ccccc5c4CCN3C[C@@H]2CC[C@@H]1O	x	x	x	x	x	n
Clc1ccc(OCc2nc(-c3ccncc3)no2)c(Br)c1	u	u	x	n	7.94µM	n
Cn1cccc1C(=O)N1CCC2(CC1)CN(Cc1cc(C(F)(F)F)cc(C(F)(F)F)c1)C2	u	15.8µM	x	n	n[11.4 µM]	n
CCCCCC1=C2CNC(CCC)(C(=O)OC)C=C2C(C)C1=O (stereo not given)	u	u	x	n	x	n
CCc1nnc(NC(=O)CSc2nnc(-c3ccccc3OC)n2-c2ccccc2)s1	u	10µM	n	n	n	n

Source: PubChem BioAssay
